NALP1 inh = NALP1 inflammasome inhibitors in reconstituted yeast, colorimetric, S. cerevisiae, triplicate retest; S. cerevisiae NALP1/ASC/caspase-1 growth, X-gal OD620, 72 h; inhibition, % at 10 µM; hit rate 0.61% among 280,000; in the data active means inhibition mostly above about 24%, no sharp cut-off; inactive means mostly below about 32%
tim10-1 inh = growth inhibitors of tim10-1 mutant yeast, primary screen, luminescence, uHTS; inhibition, % at 20 µM; AID 463190, 2010; hit rate 2.2% among 330,000; S. cerevisiae tim10-1 ts strain growth, BacTiter-Glo, 24 h;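 active means inhibition of at least 40%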;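 further: mutant grown at 25 °C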
PfHsp90 yeast 2 = growth inhibition of PfHsp90-expressing yeast, primary screen, antimalarial PfHsp90 inhibitor project, S. cerevisiae, BacTiter-Glo luminescence, single point, set 2; inhibition, % at 9.4 µM; BacTiter-Glo ATP, 48 h; yeast lacking PDR1 and PDR3 efflux regulators; hit rate 0.32% among 310,000;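 active means every replicate shows inhibition above about 80%, whatever the replicate mean, limit read from the data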
tim23-1 inh = growth inhibitors of tim23-1 mutant yeast, primary screen, luminescence, uHTS; hit rate 1.3% among 330,000; S. cerevisiae tim23-1 growth, BacTiter-Glo luminescence, 24 h; inhibition, % at 20 µM;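 active means growth inhibition of the mutant yeast at or above 50%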;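 further: temperature-sensitive mutant grown at 25 °C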
TIM10 inh = growth inhibitors of isogenic TIM10 control yeast, primary screen, counter-screen for tim10-1 yeast inhibitor project, luminescence, uHTS. AID 463195, 2010. hit rate 1.4% among 330,000. inhibition, % at 10 µM. S. cerevisiae TIM10 strain growth, BacTiter-Glo luminescence, 24 h;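 active means inhibition of 40% or more at the single tested concentration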;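 further: wild-type TIM10 isogenic control strain grown at permissive 25 °C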
NALP3 yeast inh = NALP3 inflammasome inhibitors in reconstituted yeast, primary screen, luminescence, uHTS | AID 2825, 2010 | Yeast reconstituted NLRP3/ASC/caspase-1, beta-gal luminescence, 24 h | hit rate 0.39% among 330,000 | inhibition, % at 10 µM;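 active means inhibition of 50% or more; inactive means inhibition below 50%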
tim10-1 conf = growth inhibitors of tim10-1 mutant yeast, confirmation, single concentration, luminescence, S. cerevisiae; shares compounds with tim10-1 inh; inhibition, % at 20 µM; hit rate 56% among 7,400; S. cerevisiae tim10-1 ts strain growth, BacTiter-Glo, 24 h; AID 463213, 2010;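 active means inhibition of yeast growth at or above a set limit in either of two repeat tests at 20 µM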;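 further: tim10-1 mutant grown at permissive 25 °C to find synthetic lethal compounds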
TIM10 conf = growth inhibitors of wild-type TIM10 yeast, confirmation, counter-screen for tim10-1 synthetic lethality project, single concentration, luminescence, S. cerevisiae. shares compounds with TIM10 inh. S. cerevisiae tim10 strain growth, BacTiter-Glo luminescence, 24 h. inhibition, % at 10 µM. AID 463215, 2010. hit rate 63% among 4,600;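 active means inhibition of yeast growth at or above a set limit in either of two replicates at 10 µM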; further: this counterscreen used the strain with wild-type TIM10
tim23-1 confirm = tim23-1 mutant yeast growth inhibitors, confirmation, luminescence, single concentration. shares compounds with tim23-1 inh. S. cerevisiae tim23-1 growth, BacTiter-Glo luminescence, 24 h. inhibition, % at 20 µM. hit rate 83% among 4,400;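 active means inhibition above about 39% in either of two replicate wells at 20 µM, limit read from the data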;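 further: temperature-sensitive tim23-1 mutant grown at 25 °C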
Hits are given with their value; i = inactive; nt = no result given. Rows were chosen to be rich in hits. Some 4.1% of all compounds tested hit in one or more screens of this group.

SMILES | NALP1 inh | tim10-1 inh | PfHsp90 yeast 2 | tim23-1 inh | TIM10 inh | NALP3 yeast inh | tim10-1 conf | TIM10 conf | tim23-1 confirm
O=C1NC(=O)N(Cc2ccco2)C(=O)/C1=C\c1cccn1CCOc1ccc(Cl)cc1 | i | 47.4 | i | i | 41.2 | i | 41.5 | 39.2 | nt
C[C@]12CCC3C(CC[C@H]4C[C@H](O)[C@H](O)C[C@]34C)C1CC[C@@H]2O (stereo not given in full) | nt | nt | i | nt | nt | nt | nt | nt | nt
CN=C(SCC(=O)c1cccc(Cl)c1)c1c(O)n(C)c(=O)n(C)c1=O | nt | i | i | i | i | i | nt | nt | nt
COc1cccc(N2C(=O)NC(=O)/C(=C/c3ccc4c(c3)Cc3ccccc3-4)C2=O)c1 | i | i | i | i | i | i | nt | nt | nt
Cc1ccc(Cn2nnnc2CN2CCC(n3nnc4cc(C)ccc43)CC2)cc1 | i | 51.7 | i | i | 49.8 | i | 46.1 | 28.0 | nt
C[C@]12CCC3C(C1CCC2=O)[C@H](O)C[C@H]1C[C@@H](O)CC[C@]31C (stereo not given in full) | nt | i | i | i | i | i | nt | nt | nt
OC(Cn1c2ccccc2c2ccccc21)C[n+]1cccc2ccccc21 (stereo not given) | i | 49.1 | i | i | 57.4 | i | 43.0 | 43.0 | nt
O=C1NC(=O)N(Cc2ccc(F)cc2)C(=O)/C1=C\c1ccc([N+](=O)[O-])s1 | nt | 70.0 | 101.2 | 60.3 | 82.5 | i | 74.8 | i | 76.2
CCOc1cc2c(cc1OCC)-n1cccc1C(c1cc(C)c(OC)cc1C)NC2 (stereo not given) | i | i | i | i | i | i | nt | nt | nt
N#CC(C#N)=NNc1ccc(-n2ccc(C(F)(F)F)n2)cc1 | nt | 49.9 | i | 51.0 | 47.6 | i | 59.3 | i | 61.2
O=C1CN=C(c2ccccc2)c2c(sc3c2CCCC3)N1 | i | i | i | i | i | i | nt | nt | nt
CCC1(c2cccc(O)c2)CCCCN(C)C1 (stereo not given) | nt | i | i | i | i | i | nt | nt | nt
COc1ccc(-n2c(/C=C/c3ccc(O)c(OC)c3)nc3ccccc3c2=O)cc1 | i | i | i | i | i | i | nt | nt | nt
COc1ccc(N2C(=O)NC(=O)/C(=C\c3ccc([N+](=O)[O-])s3)C2=O)cc1 | i | 67.9 | i | i | 80.9 | i | 71.4 | 38.3 | nt
O=C(O)C1C2CCC(O2)C1C(=O)Nc1cccc(Br)c1 (stereo not given) | i | i | i | i | i | i | nt | nt | nt
COc1ccccc1N1C(=O)NC(=O)/C(=C/c2ccc([N+](=O)[O-])s2)C1=O | nt | 77.2 | nt | 67.4 | 73.5 | i | 68.5 | i | 70.5
Cc1ccc(Cn2cc(C=O)c(-c3ccc(C)cc3)n2)cc1 | i | 45.2 | i | 52.7 | i | i | 34.5 | nt | 65.4
Cc1ccc(Cn2nnnc2CN2CCC(n3nnc4cc(C(F)(F)F)ccc43)CC2)cc1 | i | i | nt | i | i | i | nt | nt | nt
COc1ccc(CN2C(=O)NC(=O)/C(=C/c3ccc([N+](=O)[O-])s3)C2=O)cc1 | i | 67.1 | 101.1 | 58.8 | 81.7 | i | 74.5 | i | 75.2
C[C@H]1CC[C@@H]2N(C1)C[C@H]1[C@@H]3C[C@H]4[C@@H](CC(=O)[C@H]5C[C@@H](O)CC[C@@]54C)[C@@H]3CC[C@H]1[C@]2(C)O | i | i | i | i | i | i | nt | nt | nt
COc1cc(/C=C/[N+](=O)[O-])ccc1O | 93.6 | 43.3 | i | 77.0 | i | i | i | nt | 75.5
CCn1nc(/C=C/c2ccccc2)nc2c(=O)n(C)c(=O)nc1-2 | i | 92.6 | i | 93.0 | 95.9 | i | 94.6 | 97.7 | 91.3
COC(=O)C(O)(c1ccc(NC(=S)NC(=O)c2ccc(Cl)cc2Cl)c(C)c1)C(F)(F)F (stereo not given) | i | 52.9 | i | 58.5 | i | i | 36.9 | nt | 57.6
Fc1ccc(C[n+]2c(-c3ccccc3)cc(-c3ccccc3)cc2-c2ccccc2)cc1 | nt | 55.4 | nt | i | 49.4 | i | 51.8 | 58.5 | nt
CN1C(=O)C(=Cc2ccccc2OCCOc2ccc([N+](=O)[O-])cc2)C(=O)N(C)C1=O | i | 49.6 | i | 74.3 | 69.3 | i | 42.0 | 66.5 | 89.9
SMILES | NALP1 inh | tim10-1 inh | PfHsp90 yeast 2 | tim23-1 inh | TIM10 inh | NALP3 yeast inh | tim10-1 conf | TIM10 conf | tim23-1 confirm
Cc1ccc(NC(=O)CN2C(=O)CN=C(c3ccccc3)c3cc(Cl)ccc32)cc1 | i | 45.4 | i | 61.0 | i | i | i | nt | 52.0
COc1cc(/C=C(/C)[N+](=O)[O-])ccc1OCc1ccccc1Cl | i | 49.0 | i | 52.3 | 51.5 | i | 35.6 | 43.5 | 71.2
CCC1(NS(=O)(=O)c2ccc(N)cc2)C(=O)N(C)C(=O)N(C)C1=O | nt | nt | i | nt | nt | nt | nt | nt | nt
COc1ccc(N2C(=O)NC(=O)/C(=C/c3ccc([N+](=O)[O-])s3)C2=O)cc1 | nt | 62.3 | nt | 60.6 | 90.4 | i | 70.8 | 69.3 | 75.6
COC(=O)C1=C(c2cccc(NC(C)=O)c2)C[C@@H]2CC[C@H]1N2C | nt | i | i | i | i | i | nt | nt | nt
O=c1cccc2n1CC1CNCC2C1 (stereo not given) | i | i | i | i | i | i | nt | nt | nt
COc1cccc(N2C(=O)NC(=O)/C(=C/c3ccc([N+](=O)[O-])s3)C2=O)c1 | nt | 72.8 | i | 65.0 | 87.3 | i | 69.2 | i | 78.0
C[C@]12C[C@@H](O)[C@H](O)CC1=CCC1C2CC[C@]2(C)C(=O)CCC12 (stereo not given in full) | nt | i | i | i | i | i | nt | nt | nt
COC(=O)C1=C(c2ccccc2)C[C@@H]2CC[C@H]1N2C(=O)N1CCCC1 | nt | i | i | i | i | i | nt | nt | nt
CN(C)c1ccc(NC(=O)CN2C(=O)CN=C(c3ccccc3)c3cc(Cl)ccc32)cc1 | i | i | i | i | i | i | nt | nt | nt
CCN1/C(=C\C=C\C2=[N+](CC)c3ccccc3C2(C)C)C(C)(C)c2ccccc21 | i | 42.0 | i | 57.7 | 46.5 | i | i | i | 40.0
COc1ccc(CN2C(=O)NC(=O)/C(=C\c3ccco3)C2=O)cc1 | i | i | i | i | i | i | nt | nt | nt
CC(C)C/C(=N/O)c1cn(C)c2ccccc12 | i | i | i | i | i | i | nt | nt | nt
Cn1c(O)c(C=NCCN2CCN(C(=O)Nc3ccccc3)CC2)c(=O)n(C)c1=O | i | i | nt | i | i | i | nt | nt | nt
FC(F)(F)c1ccccc1CNCCc1c[nH]c2ccccc12 | i | 43.0 | i | i | 61.2 | i | 62.2 | 60.0 | nt
CC[n+]1c(/C=C/C=C/c2ccc(N(C)C)cc2)sc2ccccc21 | i | 85.4 | i | 83.5 | 82.1 | i | 89.8 | 74.0 | 82.3
CCSc1cc(C2C(C#N)=C(N)Oc3n[nH]c(C)c32)c(C)o1 (stereo not given) | i | 63.0 | i | i | 47.5 | i | 47.0 | 44.6 | nt
